Test results reported in PubChem BioAssay (EPA / NIEHS).
Calls of active or inactive are those of the source. The calls were made as follows: active = hit-call score of the fitted dose curve at least 0.9, where 1 is the maximum; inactive = score below 0.9.

Read-out: E-selectin (Homo sapiens) (UniProt P16581)
Experiment: BSK_3C_Eselectin: BioMAP Diversity Plus: 3C Assay for Eselectin Biomarker Activity (AID 2283015)
Conditions: primary human endothelial cells (HUVEC); actives raise or lower the signal
Description: BSK_3C is a cell-based, multiplexed-readout assay that uses umbilical vein endothelium, a human vascular primary cell, with measurements taken at 24 hours after chemical dosing in a 96-well plate.BSK_3C_Eselectin is an assay component measured in the BSK_3C assay. It measures E-selectin antibody related to regulation of gene expression using ELISA technology.Data from the assay component BSK_3C_Eselectin was analyzed into 1 assay endpoint. This assay endpoint, BSK_3C_Eselectin, was analyzed with bidirectional fitting relative to DMSO as the negative control and baseline of activity. Using a type of binding reporter, gain or loss-of-signal activity can be used to understand changes in the signaling as they relate to the gene SELE. Furthermore, this assay endpoint can be referred to as a primary readout, because this assay has produced multiple assay endpoints where this one serves a signaling function. To generalize the intended target to other relatable targets, this assay endpoint is annotated to the cell adhesion molecules intended target family, where the subfamily is selectins.
The levels of cell surface (or secreted, indicated by the prefix "s") biomarker endpoints were measured by ELISA. Overt cytotoxicity to cells in confluent adherent cultures (all systems other than the BT system) was assessed by measuring total protein levels using sulforhodamine B (SRB) staining in parallel cultures at the time of biomarker measurements, indicated as SRB endpoints. For proliferation assays for adherent cell types, individual cell types are cultured at sub-confluence and relative cell numbers quantified by SRB staining at time points optimized for each system (48 h: 3C and CASM3C systems; 72 h: BT and HDF3CGF systems; 96 h: SAg system). SRB was performed by staining cells with 0.1% SRB after fixation with 10% TCA and reading wells at 560 nm.Viability and proliferation of PBMC (T cells) was quantified by Alamar Blue reduction for the SAg and BT systems. For PBMC viability (referred to as PBMC Cytotoxicity within the assay endpoint names), cells were plated (75,000/well in a 96-well plate) and then chemical samples added for 1 h before addition of activators, SEB and TSST-1 (20 ng/mL final concentration each). Cells were incubated for 90 h. Then, Alamar Blue (20 uL/well) (Invitrogen, Cat DAL1100) was added for 6 h, and the plates were read with a fluorescence microplate reader at 546/580 nm (excitation/emission). For PBMC proliferation, cells were plated and activated as above but incubated for only 16 h prior to addition of Alamar Blue. Plates were read after 6 h.

Chain of E-selectin (Homo sapiens) (P16581 whole entry, looked up): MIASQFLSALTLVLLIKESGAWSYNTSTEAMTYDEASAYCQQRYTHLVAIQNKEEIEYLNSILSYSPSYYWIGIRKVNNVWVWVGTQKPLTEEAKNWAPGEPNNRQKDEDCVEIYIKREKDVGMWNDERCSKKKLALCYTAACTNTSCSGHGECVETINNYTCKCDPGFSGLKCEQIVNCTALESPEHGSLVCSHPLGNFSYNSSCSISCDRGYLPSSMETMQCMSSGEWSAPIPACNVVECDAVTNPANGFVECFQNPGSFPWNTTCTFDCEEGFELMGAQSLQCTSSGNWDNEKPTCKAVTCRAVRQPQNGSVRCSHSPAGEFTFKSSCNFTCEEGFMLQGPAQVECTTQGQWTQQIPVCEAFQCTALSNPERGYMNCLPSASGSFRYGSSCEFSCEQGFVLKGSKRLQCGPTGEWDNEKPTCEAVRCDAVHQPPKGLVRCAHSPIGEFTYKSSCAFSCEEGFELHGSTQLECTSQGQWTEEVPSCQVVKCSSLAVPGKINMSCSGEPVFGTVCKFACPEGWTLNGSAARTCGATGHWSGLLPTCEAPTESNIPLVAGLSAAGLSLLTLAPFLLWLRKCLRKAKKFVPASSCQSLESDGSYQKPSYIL

**Q.** Which outcome does the source give for `CCOC(=O)CCC(=O)OCC` here?
**A.** inactive

**Q.** Which outcome does the source give for `OC[C@@H](O)[C@@H](O)[C@H](O)[C@H](O)CO` here?
**A.** inactive

**Q.** Which outcome does the source give for `NS(=O)(=O)c1cc2c(cc1Cl)NCNS2(=O)=O` here?
**A.** inactive

**Q.** Which AC50 does the source give for `COc1cc(-c2nc(NC(=O)c3cc4cc(C)cc(C)c4n3CC(=O)O)sc2CCC2CCCCC2)c(OC)cc1Cl` here?
**A.** 5.53 µM (active)

**Q.** How did the outcome turn out when `CCc1c(C(=O)NN2CCCCC2)nn(-c2ccc(Cl)cc2Cl)c1-c1ccc(Br)cc1` was run?
**A.** inactive

**Q.** `COC(=O)c1ccc(O)cc1` was tested. Which outcome did it give?
**A.** inactive

**Q.** How did the outcome turn out when `O=C(N[C@@H](Cc1ccccc1)[C@@H](O)C(=O)N1C[C@@H](O)[C@@H](O)C1)c1cc2cc(Cl)ccc2[nH]1` was run?
**A.** inactive

**Q.** How did the outcome turn out when `CCCCCCCCCCCCCCCCCC(=O)O` was run?
**A.** inactive

**Q.** For `CN1CCCC1=O`, which outcome is on record?
**A.** inactive

**Q.** For `CCCCCCC(=O)OCC`, which outcome is on record?
**A.** inactive

**Q.** Which AC50 does the source give for `CNCc1cc(F)ccc1Oc1ccc(Cl)c(Cl)c1` here?
**A.** 4.88 µM (active)

**Q.** For `CCCCCCCCCCC`, which outcome is on record?
**A.** inactive

**Q.** Which outcome does the source give for `C1CCC(SSC2CCCCC2)CC1` here?
**A.** inactive

**Q.** For `Cc1ccc(C)c(O)c1C`, which outcome is on record?
**A.** inactive

**Q.** `Cc1cccc(Nc2cc(Cl)nc(SCC(=O)O)n2)c1C` was tested. Which outcome did it give?
**A.** inactive

**Q.** Which outcome does the source give for `CCCCCCCCCCCC(=O)OC` here?
**A.** inactive

**Q.** Which outcome does the source give for `COc1ccc(S(=O)(=O)N2C(=O)[C@@](c3ccccc3OC)(N3C[C@H](O)C[C@H]3C(=O)N(C)C)c3cc(Cl)ccc32)c(OC)c1` here?
**A.** inactive

**Q.** Which outcome does the source give for `Nc1nc(N)c2nc(CNc3ccc(C(=O)N[C@@H](CCC(=O)O)C(=O)O)cc3)cnc2n1` here?
**A.** inactive

**Q.** How did the outcome turn out when `Oc1ccc2ccccc2c1N=Nc1ccccc1` was run?
**A.** inactive

**Q.** With `Cc1oc(-c2ccccc2)nc1CCOc1cccc2c1ccn2CCC(=O)O` as the molecule, how does the outcome read?
**A.** inactive

**Q.** `CC1(C)CC(N=C=O)CC(C)(CN=C=O)C1` (stereo not given) was tested. Which outcome did it give?
**A.** inactive

**Q.** For `CCOC(=O)C(C)(C)Oc1ccc(Cl)cc1`, which outcome is on record?
**A.** inactive

**Q.** How did the outcome turn out when `C=CCOC(=O)c1ccccc1C(=O)OCC=C` was run?
**A.** inactive

**Q.** With `CC=Cc1ccc(O)c(OC)c1` as the molecule, how does the outcome read?
**A.** inactive

**Q.** `CCCCC(CC)COC(=O)CC(C(=O)OCC(CC)CCCC)S(=O)(=O)O` (stereo not given) was tested. Which AC50 did it give?
**A.** 38.1 µM (active)

**Q.** How did the outcome turn out when `COCCOCCOC` was run?
**A.** inactive

**Q.** With `c1cc(-c2ccncc2)ccn1` as the molecule, how does the outcome read?
**A.** inactive

**Q.** Which outcome does the source give for `COc1cc(C=O)ccc1O` here?
**A.** inactive

**Q.** With `CCCCN(CCCC)CCCC` as the molecule, how does the outcome read?
**A.** inactive

**Q.** For `CNC(=O)[C@H]1O[C@@H](n2cnc3c(NCc4cc(Cl)ccc4OCc4cc(C)no4)ncnc32)[C@H](O)[C@@H]1N`, which outcome is on record?
**A.** inactive

**Q.** How did the outcome turn out when `Cc1cccc(C)c1O` was run?
**A.** inactive

**Q.** For `Nc1ccc2c(c1)C(=O)c1ccccc1C2=O`, which outcome is on record?
**A.** inactive

**Q.** Which outcome does the source give for `O=[N+]([O-])C(CO)(CO)CO` here?
**A.** inactive

**Q.** For `CCCCCCCC=O`, which outcome is on record?
**A.** inactive

**Q.** For `O=C(O)Cc1ccccc1Nc1c(Cl)cccc1Cl`, which outcome is on record?
**A.** inactive

**Q.** Which outcome does the source give for `Cc1ccc(C(C)C)c(O)c1` here?
**A.** inactive

**Q.** For `CCNc1cccc(C)c1`, which outcome is on record?
**A.** inactive

**Q.** Which AC50 does the source give for `Nc1ccccc1N` here?
**A.** 17.2 µM (active)

**Q.** Which outcome does the source give for `Cc1ccc(Cl)cc1` here?
**A.** inactive

**Q.** Which outcome does the source give for `Cc1ccc(C)c(C)c1` here?
**A.** inactive
